Inconclusive results are not listed. Unmarked numbers belong to inactive results. Activity calls are given as the source filed them. Calls come from the whole dose curve; as a rule, active = well fitted inhibition curve with a large enough effect; inconclusive = small, poorly fitted or top-dose-only effect; inactive = flat fitted curve, though single readings scatter.
biological target: Luciferin 4-monooxygenase (Photuris pensylvanica) (UniProt Q27757); test: Secondary Assay for Luciferase (Kinase-Glo TM) Inhibition Counterscreen; conditions: Kinase-Glo luciferase enzyme, luminescence; series mostly up to 58.1 µM; activity, negative = inhibition: at the top concentration;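 for activity, negative = inhibition: 0% = DMSO only and -100% = 40 µM SIB 1757 full inhibition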
How it was run: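 Kinase-Glo firefly-type luciferase with 10 uM ATP in 50 mM imidazole pH 7.2, 50 mM KCl, 7 mM MgCl2, 0.01% Tween 20, 0.05% BSA. Luminescence read after 8 min at ambient temperature, normalized to DMSO and 40 uM SIB 1757, then Hill-fitted.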
Potency is the fitted concentration of half-maximal effect.

| Structure (SMILES) | activity, negative = inhibition [%] | Potency |
| --- | --- | --- |
| O=C1CCc2cc(S(=O)(=O)Nc3cccc(-c4ccccc4)c3)ccc2N1 | -0.362 | – |
| O=C(COC(=O)CCC(=O)c1ccc(F)cc1)Nc1ccc(F)cc1F | -4.06 | – |
| COC(=O)CSC1=NS(=O)(=O)c2ccccc21 | -7.15 | – |
| O=C1c2ccccc2C(=O)N1c1ccccn1 | 1.24 | – |
| CC[n+]1c(C)sc2sc3ccccc3c21 | 0.171 | – |
| O=CN/C=C/c1cc(O)ccc1O | -4.82 | – |
| O=C1c2ccccc2C(=O)N1c1cccc(=O)[nH]1 | -2.84 | – |
| Cc1nc(N/N=C/c2ccccn2)sc1C | – | 5.8 µM (active) |
| COc1ccc(NS(=O)(=O)c2ccc3c(c2)CCC(=O)N3)cc1 | 1.39 | – |
| COc1ccc(S(=O)(=O)Nc2ccc(C)c(C)c2)cc1 | -2.2 | – |
| Cc1ccc(NS(=O)(=O)c2ccc3c(c2)N(C)CCO3)cc1C | 0.646 | – |
| O=C1c2ccccc2C(=O)N1c1nccs1 | 1.91 | – |
| COc1ccc(C(=O)C[n+]2ccc(N)c(C)c2C)cc1 | -1.09 | – |
| Cc1ccc(NS(=O)(=O)c2cc3c(cc2Br)NC(=O)CO3)cc1C | -0.929 | – |
| O=C(/C=C/Nc1ccccc1Br)c1ccccn1 | – | 13 µM (active) |
| Cc1ccc(NS(=O)(=O)c2cc3c(cc2-c2ccsc2)NC(=O)CO3)cc1C | -1.05 | – |
| O=S1(=O)N=C(Oc2ccccc2Cl)c2ccccc21 | 0.85 | – |
| CN1CCc2cccc3c2C1Cc1ccc(O)c(O)c1-3 (stereo not drawn) | 1.25 | – |
